Results filed as inconclusive are left out. The source made the active and inactive calls. Unless noted, calls follow the shape of the dose curve; as a rule, active = well fitted curve in the direction sought with a large enough effect in the repeat runs; inconclusive = weak or mixed curves; inactive = no such curve, though single readings can be large; an effect the other way counts as inactive or inconclusive.
Legend:
[1] = qHTS RealTime-Glo MT Cell Viability Assay in HEK293 cells - 0 hour (AID 1224880); also: top concentration of the series differs between compounds; nearly all actives have a fitted effect of over 45% in size
Procedure, shortened: (§1)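 Luminescence readout at each listed time point; HEK293, 600 cells/well, RealTime-Glo MT reagent added with cells; compounds pinned (23 nL in DMSO) after 5 h at 37 C; continuous culture at 37 C.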

[2] = A CellTox Green Cytotoxicity Assay to monitor cytotoxicity in HEK293 cells - 32 hour (AID 1224881); also: nearly all actives have a fitted effect of over 40% in size; also: potency is read from the fitted curve at half-maximal effect
Procedure, shortened: (§2)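 Read-out: fluorescence of a cell-impermeant cyanine dye staining DNA of dead cells, proportional to cytotoxicity. HEK293, 600 cells/well with reagent, compound (23 nL DMSO) added after 5 h; reads at 0, 8, 16, 24, 32, 40 h.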

[3] = A CellTox Green Cytotoxicity Assay to monitor cytotoxicity in HepG2 cells - 0 hour (AID 1224882); also: nearly all actives have a fitted effect of over 35% in size
Procedure, shortened: (§3)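 HepG2, 600 cells/well premixed w/ CellTox Green; 5 h settle, 37 C/5% CO2; pintool cpd add (DMSO); 37 C, 40 h; fluorescence read at 0, 8, 16, 24, 32, 40 h.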

[4] = A CellTox Green Cytotoxicity Assay to monitor cytotoxicity in HepG2 cells - 32 hour (AID 1224883); also: nearly all actives have a fitted effect of over 50% in size; also: potency is read from the fitted curve at half-maximal effect
Procedure, shortened: as §3

[5] = A CellTox Green Cytotoxicity Assay to monitor cytotoxicity in HEK293 cells - 8 hour (AID 1224884); also: nearly all actives have a fitted effect of over 35% in size
Procedure, shortened: as §2

[6] = qHTS RealTime-Glo MT Cell Viability Assay in HepG2 cells - 16 hour (AID 1224885); also: nearly all actives have a fitted effect of over 50% in size
Procedure, shortened: (§4)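 Cell number in HepG2 cultures estimated from NanoLuc luminescence generated by metabolic reduction of a prosubstrate by living cells. The homogeneous, nonlytic format allowed repeated reads at 0, 8, 16, 24, 32 and 40 h of compound exposure.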

[7] = A CellTox Green Cytotoxicity Assay to monitor cytotoxicity in HEK293 cells - 16 hour (AID 1224888); also: nearly all actives have a fitted effect of over 35% in size
Procedure, shortened: as §2

[8] = A CellTox Green Cytotoxicity Assay to monitor cytotoxicity in HepG2 cells - 8 hour (AID 1224890); also: nearly all actives have a fitted effect of over 45% in size
Procedure, shortened: as §3

[9] = qHTS assay to identify small molecule antagonists of the estrogen receptor alpha (ER-alpha) signaling pathway using the BG1 cell line in the presence of 0.1 nM 17-beta-estradiol - cell viability counter screen (AID 1259241); also: nearly all actives have a fitted effect of over 40% in size
Procedure, shortened: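 VM7Luc4E2, 4,000 cells/well, phenol red-free medium + 10% charcoal-stripped FBS; 24 hr plating; cpd + 0.1 nM E2 final, 22 hr 37C/5% CO2; CellTiter-Fluor 30 min, fluorescence.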

[10] = qHTS assay to identify small molecule antagonists of the androgen receptor (AR) signaling pathway using the MDA cell line in the presence of 0.5 nM R1881 - cell viability counter screen (AID 1259242); also: nearly all actives have a fitted effect of over 45% in size; also: potency is read from the fitted curve at half-maximal effect
Procedure, shortened: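 Live-cell protease fluorescence, CellTiter-Fluor, 30 min at 37C. Cells: MDA-kb2, 3,000/well, preincubated 5 hr. Compounds plus 0.5 nM R1881 final, 16 hr, 37C, 0% CO2.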

[11] = molecular target: Estrogen receptor (Homo sapiens) (UniProt P03372); test: qHTS assay to identify small molecule antagonists of the estrogen receptor alpha (ER-alpha) signaling pathway using the BG1 cell line in the presence of 0.1 nM 17-beta-estradiol (AID 1259244); also: nearly all actives have a fitted effect of over 50% in size
Procedure, shortened: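 Luminescence after ONE-Glo (30 min, room temperature) measured ERE-luciferase activity in VM7Luc4E2 cells treated 22 h with compound and 0.1 nM final 17beta-estradiol as stimulator.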

[12] = qHTS assay to identify small molecule HDAC inhibitors (AID 1259364); also: potency is read from the fitted curve at half-maximal effect;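 also: wild-type HCT-116 cells with endogenous class I/II HDAC activity; nearly all actives have a fitted effect of over 45% in size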
Procedure, shortened: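 HCT-116 (wild type), 1,500 cells/well, overnight; compound 2 hr 37C 5% CO2; HDAC-Glo I/II reagent 30 min RT; luminescence readout.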

[13] = qHTS assay to identify small molecule agonists of the sonic hedgehog signaling (Shh) pathway - cell viability counter screen (AID 1259366); also: nearly all actives have a fitted effect of over 50% in size; also: potency is read from the fitted curve at half-maximal effect
Procedure, shortened: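 Cytotoxicity counter screen run in the same wells as the Shh reporter assay. NIH/3T3 cells carrying a Gli1 response element–driven luciferase were treated with DMSO-dissolved compounds for 24hr, and live-cell protease activity was measured with CellTiter-Fluor.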

[14] = qHTS assay to identify small molecule antagonists of the sonic hedgehog signaling (Shh) pathway - cell viability counter screen (AID 1259367); also: nearly all actives have a fitted effect of over 55% in size; also: potency is read from the fitted curve at half-maximal effect
Procedure, shortened: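 Conditioned medium drove Shh signaling in 3T3 Gli1-Luc cells exposed to compounds at 37C and 5% CO2. Viability was determined from CellTiter-Fluor fluorescence, with reagent incubated 1 hr after 23 hr of treatment.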

[15] = qHTS RealTime-Glo MT Cell Viability Assay in HEK293 cells - 24 hour (AID 1224886); also: nearly all actives have a fitted effect of over 50% in size; also: potency is read from the fitted curve at half-maximal effect
Procedure, shortened: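 Homogeneous bioluminescent viability format in HEK293 cells (600 cells/well). Following 5 h at 37 C/5% CO2, 23 nL compound was pintooled; the signal was measured repeatedly during 40 h incubation.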

[16] = qHTS RealTime-Glo MT Cell Viability Assay in HEK293 cells - 8 hour (AID 1224887); also: nearly all actives have a fitted effect of over 50% in size; also: potency is read from the fitted curve at half-maximal effect
Procedure, shortened: as §1

[17] = qHTS RealTime-Glo MT Cell Viability Assay in HepG2 cells - 0 hour (AID 1224889); also: nearly all actives have a fitted effect of over 50% in size
Procedure, shortened: as §4

[18] = molecular target: Androgen receptor (Homo sapiens) (UniProt P10275); test: qHTS assay to identify small molecule antagonists of the androgen receptor (AR) signaling pathway using the MDA cell line in the presence of 0.5 nM R1881 (AID 1259243); also: nearly all actives have a fitted effect of over 50% in size
Procedure, shortened: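 MDA-kb2, MMTV-luc (AR/GR elements); 3,000 cells/well; cpd + 0.5 nM R1881 final; 16 hr 37C, 0% CO2; ONE-Glo 30 min RT; luminescence.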

[19] = qHTS assay to identify small molecule HDAC inhibitors - cell viability counter screen (AID 1259365)
Procedure, shortened: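 Luminescence from CellTiter-Glo, developed 30min at room temperature, reports viability of wild-type HCT-116 cells treated 2hr with compounds at 37 C and 5% CO2 after overnight plating.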

[20] = qHTS assay to identify small molecule phospholipidosis (PLD) inducers (AID 1259344; active = well fitted curve in the direction sought with a large enough effect; an effect the other way counts as inactive or inconclusive)
Procedure, shortened: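 After 4 h attachment on collagen I, HepG2 cells were dosed with compound alongside LipidTOX Red, kept 24 h at 37 C, fixed, and imaged for lamellar phospholipid pits.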
% is scaled to controls: 0 for no effect and ±100 for the full control effect.

Estrogen receptor (Homo sapiens), sequence (P03372 whole entry, looked up): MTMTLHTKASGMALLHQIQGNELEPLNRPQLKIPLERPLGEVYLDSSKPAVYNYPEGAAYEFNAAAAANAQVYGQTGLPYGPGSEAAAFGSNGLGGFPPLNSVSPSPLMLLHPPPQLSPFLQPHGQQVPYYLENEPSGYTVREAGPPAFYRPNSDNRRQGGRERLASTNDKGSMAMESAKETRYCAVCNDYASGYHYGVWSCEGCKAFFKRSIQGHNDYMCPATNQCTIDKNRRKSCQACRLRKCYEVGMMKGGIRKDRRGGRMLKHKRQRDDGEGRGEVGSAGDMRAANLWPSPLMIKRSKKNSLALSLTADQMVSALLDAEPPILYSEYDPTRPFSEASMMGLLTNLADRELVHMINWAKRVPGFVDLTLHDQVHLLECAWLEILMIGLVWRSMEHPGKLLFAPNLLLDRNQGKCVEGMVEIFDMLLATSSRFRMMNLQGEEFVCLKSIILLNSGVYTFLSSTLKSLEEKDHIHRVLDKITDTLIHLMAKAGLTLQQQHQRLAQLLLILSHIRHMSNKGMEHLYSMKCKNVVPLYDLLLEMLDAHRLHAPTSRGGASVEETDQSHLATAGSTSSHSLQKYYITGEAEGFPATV
Androgen receptor (Homo sapiens), sequence (P10275 whole entry, looked up): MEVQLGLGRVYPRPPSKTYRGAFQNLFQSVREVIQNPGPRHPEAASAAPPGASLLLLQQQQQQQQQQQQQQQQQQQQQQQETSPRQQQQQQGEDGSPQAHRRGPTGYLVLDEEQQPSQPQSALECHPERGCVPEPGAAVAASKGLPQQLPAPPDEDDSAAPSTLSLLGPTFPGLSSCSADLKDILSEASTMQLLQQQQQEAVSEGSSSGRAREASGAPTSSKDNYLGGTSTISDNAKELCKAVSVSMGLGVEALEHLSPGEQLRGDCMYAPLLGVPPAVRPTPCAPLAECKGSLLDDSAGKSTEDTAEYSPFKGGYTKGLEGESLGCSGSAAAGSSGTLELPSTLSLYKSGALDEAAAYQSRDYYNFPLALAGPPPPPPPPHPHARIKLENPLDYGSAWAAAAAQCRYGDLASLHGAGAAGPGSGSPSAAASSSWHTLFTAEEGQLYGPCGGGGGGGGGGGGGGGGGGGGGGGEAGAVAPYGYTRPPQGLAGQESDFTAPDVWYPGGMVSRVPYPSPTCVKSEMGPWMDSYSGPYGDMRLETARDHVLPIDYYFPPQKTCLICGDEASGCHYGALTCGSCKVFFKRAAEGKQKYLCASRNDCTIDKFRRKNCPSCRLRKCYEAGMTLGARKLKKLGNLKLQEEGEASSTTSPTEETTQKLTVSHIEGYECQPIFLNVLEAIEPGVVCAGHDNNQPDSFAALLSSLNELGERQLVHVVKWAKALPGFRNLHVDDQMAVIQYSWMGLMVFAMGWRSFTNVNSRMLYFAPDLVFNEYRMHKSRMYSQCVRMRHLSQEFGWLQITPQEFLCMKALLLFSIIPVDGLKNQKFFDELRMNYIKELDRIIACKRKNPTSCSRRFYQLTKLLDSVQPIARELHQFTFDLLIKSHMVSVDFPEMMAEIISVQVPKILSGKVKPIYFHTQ

C=COCC(C)C
inactive: Potency [1] | Potency [2] | Potency [3] | Potency [4] | Potency [5] | Potency [6] | Potency [7] | Potency [8] | Potency [9] | Potency [10] | Potency [11] | Potency [12] | Potency [13] | Potency [14]

CCCCCC[C@@H](O)C/C=C\CCCCCCCC(=O)OCC(O)CO (some centres undefined)
inactive: Potency [1] | Potency [2] | Potency [3] | Potency [5] | Potency [6] | Potency [15] | Potency [16] | Potency [7] | Potency [17] | Potency [8] | Potency [9] | Potency [10] | Potency [18] | Potency [11] | Potency [12] | Potency [19] | Potency [13] | Potency [14]

COc1cc(Nc2c(C#N)cnc3cc(OCCCN4CCN(C)CC4)c(OC)cc23)c(Cl)cc1Cl
inactive: Potency [1] | Potency [3] | Potency [5] | Potency [9] | Potency [20] | Potency [12] | Potency [19] | Potency [14]
active: Potency [2] 21.3 µM | Potency [4] 9.52 µM | Potency [15] 9.52 µM | Potency [16] 23.9 µM | Potency [10] 29.8 µM | Potency [13] 29.8 µM

CC(C)(O)c1ccc(CNC(=O)c2cccnc2Oc2ccc3nonc3c2)cc1
inactive: Potency [1] | Potency [2] | Potency [3] | Potency [4] | Potency [5] | Potency [6] | Potency [16] | Potency [7] | Potency [8] | Potency [9] | Potency [10] | Potency [12] | Potency [14]

OC[C@H]1O[C@@H](n2cnc3c(=S)nc[nH]c32)[C@H](O)[C@@H]1O
inactive: Potency [1] | Potency [2] | Potency [3] | Potency [4] | Potency [5] | Potency [6] | Potency [16] | Potency [7] | Potency [17] | Potency [8] | Potency [9] | Potency [10] | Potency [20] | Potency [12] | Potency [19] | Potency [14]

CCC(C)COC(=O)CC(C)C (centres undefined)
active: Potency [4] 54.9 µM
inactive: Potency [1] | Potency [2] | Potency [3] | Potency [6] | Potency [15] | Potency [16] | Potency [7] | Potency [17] | Potency [8] | Potency [9] | Potency [10] | Potency [11] | Potency [12] | Potency [19] | Potency [13] | Potency [14]

C/C=C\C/C=C/CCCCCCCCOC(C)=O
inactive: Potency [1] | Potency [2] | Potency [3] | Potency [4] | Potency [5] | Potency [6] | Potency [15] | Potency [7] | Potency [8] | Potency [9] | Potency [10] | Potency [11] | Potency [12] | Potency [19] | Potency [13] | Potency [14]

OCCOCC#CCOCCO
inactive: Potency [1] | Potency [2] | Potency [3] | Potency [5] | Potency [6] | Potency [15] | Potency [16] | Potency [7] | Potency [17] | Potency [8] | Potency [9] | Potency [10] | Potency [11] | Potency [12] | Potency [19] | Potency [13] | Potency [14]

COC(=O)CS
active: Potency [12] 26.3 µM
inactive: Potency [1] | Potency [2] | Potency [3] | Potency [4] | Potency [5] | Potency [6] | Potency [15] | Potency [16] | Potency [8] | Potency [9] | Potency [10] | Potency [11] | Potency [14]

CC/C=C1/OC(=O)c2ccccc21
inactive: Potency [1] | Potency [2] | Potency [3] | Potency [5] | Potency [6] | Potency [15] | Potency [16] | Potency [7] | Potency [17] | Potency [8] | Potency [9] | Potency [10] | Potency [18] | Potency [12] | Potency [19]

CC1(C)[C@H](C(=O)O)N2C(=O)C[C@H]2S1(=O)=O
inactive: Potency [1] | Potency [2] | Potency [3] | Potency [4] | Potency [5] | Potency [6] | Potency [15] | Potency [16] | Potency [8] | Potency [9] | Potency [10] | Potency [11] | PLD induction [20] 7.08% [at 7.66 µM] | Potency [12] | Potency [19] | Potency [13] | Potency [14]

CO[C@]1(NC(=O)CSC(F)F)C(=O)N2C(C(=O)O)=C(CSc3nnnn3CCO)CO[C@H]21
inactive: Potency [1] | Potency [2] | Potency [3] | Potency [5] | Potency [6] | Potency [15] | Potency [16] | Potency [7] | Potency [17] | Potency [8] | Potency [9] | Potency [10] | Potency [20] | Potency [12] | Potency [19] | Potency [13] | Potency [14]

COc1ccccc1N1CCN(CC(O)COc2cccc3ccccc23)CC1 (centres undefined)
active: Potency [4] 26.8 µM
inactive: Potency [1] | Potency [2] | Potency [3] | Potency [5] | Potency [6] | Potency [16] | Potency [7] | Potency [8] | Potency [9] | Potency [10] | Potency [20] | Potency [12] | Potency [19] | Potency [14]

CC(C)(c1ccccc1)c1ccccc1
inactive: Potency [1] | Potency [3] | Potency [4] | Potency [6] | Potency [15] | Potency [17] | Potency [8] | Potency [9] | Potency [10] | Potency [12] | Potency [19] | Potency [13] | Potency [14]
active: Potency [2] 51.1 µM

COc1ccccc1Oc1c(NS(=O)(=O)c2ccc(C(C)(C)C)cc2)nc(-c2ncccn2)nc1OCCO
active: Potency [14] 26.6 µM
inactive: Potency [1] | Potency [2] | Potency [3] | Potency [5] | Potency [6] | Potency [15] | Potency [16] | Potency [7] | Potency [17] | Potency [8] | Potency [9] | Potency [10] | Potency [11] | Potency [20] | Potency [12] | Potency [13]

— PubChem BioAssay (Tox21)
